PGK inhibitor – blocks T. brucei phosphoglycerate kinase; hit rate 0.043% among 380,000; Potency, µM (series often up to 57.5 µM), for the others: at the highest dose activity change, negative = inhibition, hits mostly inhibitors; PGK/GAPDH coupled, Kinase-Glo luminescence, 60 min; AID 602233; P07378; further: potency means the concentration at half of the fitted maximal effect; on the % scale 0 is the no-effect control and ±100 the full control effect; nearly all actives have a fitted effect of over 60% in size
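Recombinant glycosomal PGK reaction used 1,3-bisphosphoglycerate generated in-well by GAPDH (100nM final) in 100mM TEA pH 7.6, 5mM MgCl2, 0.01% Tween-20. After 60 minutes at room temperature, ATP was read by Kinase-Glo Plus luminescence end-point.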
FEN1 inhibitor – inhibitors of human flap endonuclease 1. P39748. Recombinant FEN1 flap cleavage, fluorescence, 15 min. hit rate 0.35% among 390,000. Potency, µM (top dose mostly 114 µM), for the others: at the highest dose activity change, negative = inhibition, hits mostly inhibitors; further: potency means the concentration at half of the fitted maximal effect; on the % scale 0 is the no-effect control and ±100 the full control effect; nearly all actives have a fitted effect of over 65% in size
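Quantitative HTS format: each compound was titrated, incubated with 10 nM nuclease for 15 min at room temperature, then challenged with flap substrate at 50 nM final. Signal change over 15 min gave concentration–effect curves.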
APEX1 inh – inhibitors of human APE1 endonuclease. P27695. recombinant APE1, TAMRA/BHQ-2 abasic DNA cleavage fluorescence. Potency, µM (doses to about 65.8 µM), inactives show at the highest dose activity change, negative = inhibition, usual class: inhibitors. hit rate 0.35% among 350,000;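 further: potency means the concentration at half of the fitted maximal effect; plate controls were vehicle for no effect and reference inhibitor for full effect; nearly all actives have a fitted effect of over 55% in size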
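Activity was derived from the fluorescence gain between first and third kinetic reads (60 s intervals, ex 525/em 598 nm) after 50 nM THF-abasic TAMRA/BHQ-2 duplex was added to 0.75 nM APE1 preincubated 15 min with compound.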
PI4K2A block – PI4K2A (human) kinase inhibition; Q9BTU6; purified PI4K2A, ADP-Glo luminescence, 1 h; active compounds read low; activity change, negative = inhibition, % at 76.9 µM; hit rate 0.13% among 420,000; AID 1346378; in the data active means activity change below about -50%; inconclusive means mostly about -30% to -49%;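 further: -100% = wells without enzyme as full effect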
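PI4K2A activity was measured by ADP-Glo luminescence: enzyme (4 ug/mL stock) and phosphatidylinositol (1.2 mM stock) in Tris pH 7.5/MgCl2/EGTA/Triton X-100 buffer were reacted with ATP (300 microM stock) for one hour at ambient temperature.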
Tb PFK inh-1 – inhibitors of T. brucei phosphofructokinase. T. brucei PFK, ADP-Glo luminescence. Potency, µM (doses to about 57.5 µM), inactives show at the highest dose activity, negative = inhibition, actives largely listed as inhibitors. hit rate 0.17% among 330,000;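 further: potency means the concentration at half of the fitted maximal effect; 0% = uninhibited 1x PFK enzyme wells and -100% = no-enzyme wells; nearly all actives have a fitted effect of over 60% in size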
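PFK 1.25 nM, F6P 0.5 mM, ATP 0.1 mM, 0.1 M TEA pH 8.0, 5 mM MgCl2, 0.01% Tween20, 0.1% BSA; 45 min RT. ADP-Glo readout. qHTS titration up to 57 uM; curves fitted, compounds curve-classed.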
TDP1 inh – TDP1 (human) enzyme inhibition; Potency, µM (doses to about 130 µM), without a hit: at the top dose activity change, negative = inhibition, actives largely listed as inhibitors; hit rate 0.28% among 350,000; recombinant TDP1, AlphaScreen DNA substrate cleavage; Q9NUW8; further: potency means the concentration at half of the fitted maximal effect; on the % scale 0 is the no-effect control and ±100 the full control effect; nearly all actives have a fitted effect of over 40% in size
Target sequence (Q9NUW8 whole entry, looked up): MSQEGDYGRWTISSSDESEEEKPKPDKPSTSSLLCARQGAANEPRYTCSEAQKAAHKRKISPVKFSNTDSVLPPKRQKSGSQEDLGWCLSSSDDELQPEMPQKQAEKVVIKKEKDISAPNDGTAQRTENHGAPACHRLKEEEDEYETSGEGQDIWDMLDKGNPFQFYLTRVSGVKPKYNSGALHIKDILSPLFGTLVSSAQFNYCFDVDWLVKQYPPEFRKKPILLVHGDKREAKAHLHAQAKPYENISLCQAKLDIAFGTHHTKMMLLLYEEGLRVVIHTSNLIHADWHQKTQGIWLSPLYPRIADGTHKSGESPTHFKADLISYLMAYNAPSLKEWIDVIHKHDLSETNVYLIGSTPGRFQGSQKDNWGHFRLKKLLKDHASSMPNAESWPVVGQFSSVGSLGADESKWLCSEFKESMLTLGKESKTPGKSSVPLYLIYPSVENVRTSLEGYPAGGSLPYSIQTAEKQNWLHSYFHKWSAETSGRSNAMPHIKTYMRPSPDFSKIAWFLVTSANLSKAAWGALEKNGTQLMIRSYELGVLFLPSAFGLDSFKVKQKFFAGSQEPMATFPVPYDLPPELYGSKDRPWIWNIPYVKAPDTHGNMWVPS
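Here, a 5' biotin and 3' phosphotyrosine-FITC DNA oligonucleotide reports Tdp1 activity: intact substrate bridges AlphaScreen beads, while cleavage leaves a 3' phosphate and drops signal. All incubations at room temperature.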
TbPFK ATP – Tb phosphofructokinase inhibition, orthogonal luminescence. shares compounds with Tb PFK inh-1. Potency, µM (series often up to 57.5 µM), for inactives: top-dose inhibition. Tb PFK enzyme, ATP depletion, Kinase-Glo Plus luminescence. AID 504636. hit rate 47% among 1,100; calls by dose curve; further: potency means the concentration at half of the fitted maximal effect; nearly all actives have a fitted effect of over 60% in size
Tb PFK inh-2 – validation of T. brucei phosphofructokinase inhibitors; hit rate 41% among 1,100; shares compounds with Tb PFK inh-1; Potency, µM (titrated, usually from 57.5 µM), without a hit: top-dose activity change, negative = inhibition, actives largely listed as inhibitors; purified T. brucei PFK, ADP-Glo luminescence, 45 min;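 further: potency means the concentration at half of the fitted maximal effect; plate controls were full PFK enzyme control for no effect and no enzyme control for full effect; nearly all actives have a fitted effect of over 60% in size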
Starred values were filed as active, the others as inactive; i = inactive; ? = inconclusive; . = no result shown; [ ] = remark or other dose. Shown are actives, neighbours in structure and some others; about 0.8% of the full set was active somewhere. Unless noted, the call rests on the fitted dose curve; in most records, active means well fitted curve in the direction sought with a large enough effect; inconclusive means small, poorly fitted or top-dose-only effect, or another doubt; inactive means no such curve, though single readings can be large; an effect the other way counts as inactive or inconclusive.

SMILES | PGK inhibitor | FEN1 inhibitor | APEX1 inh | PI4K2A block | Tb PFK inh-1 | TDP1 inh | TbPFK ATP | Tb PFK inh-2
[CH3][Hg][Cl] | . | . | 14% | . | . | 9% | . | .
COc1ccc(OC)c(S(=O)(=O)N(C(C)=O)c2ccc3oc(=O)sc3c2)c1 | 0% | 7% | 9% | -1 | ? | 6% | -21% | ?
N=c1n(CCO)c2ccccc2n1CCOc1ccccc1 | -4% | 4% | -2% | -2 | 24µM* | 4% | 13µM* | 21µM*
O=C(CN1C(=O)c2ccccc2C1=O)NCCc1c[nH]c2ccc(Cl)cc12 | -10% | 7% | 1% | 0 | ? | 2% | 21µM* | 30µM*
COC(=O)Oc1nsnc1N1CCOCC1 | -10% | 2% | -1% | 0 | 27µM* | 0% | ? | ?
O=C(NNC(=O)c1ccncc1)Nc1ccc([N+](=O)[O-])cc1 | 6% | -12% | 6% | 0 | ? | 2% | ? | ?
Cc1ncc([N+](=O)[O-])n1CC(=O)Nc1ccc(F)c(F)c1 | i | 2% | 20% | 1 | ? | . | ? | ?
COc1ccc(Br)cc1CN1CCN(CCO)CC1 | 5% | -9% | -4% | 4 | -2% | -1% | . | .
Cc1[nH]c2ccccc2c1P(=S)(c1ccccc1)c1ccccc1 | . | . | . | . | . | 0% | . | .
Cc1cccc(C)c1NC(=S)Nc1ccc(Cl)c(Cl)c1 | -5% | 6% | 1% | 7 | 21µM* | 3% | ? | -14%
O=C(N/N=C\C=C\c1ccco1)C1COc2ccccc2O1 (configuration not stated) | -6% | 9% | -1% | -13 | 24µM* | . | 21µM* | ?
OCCBr | . | . | 2% | . | . | 5% | . | .
Cc1cccc(N2C(=O)NC(=O)/C(=C/c3ccc([N+](=O)[O-])o3)C2=O)c1 | ? | 20µM* | ? | -13 | ? | . | . | .
C[C@H]1O[C@@H](O[C@H]2[C@@H](O)C[C@@H](O[C@H]3[C@@H](O)C[C@H](O[C@H]4CC[C@@]5(C)[C@H](CC[C@@H]6[C@@H]5CC[C@]5(C)[C@@H](C7=CC(=O)OC7)CC[C@]65O)C4)O[C@@H]3C)O[C@@H]2C)C[C@H](O)[C@@H]1O | . | 18% | . | . | . | . | . | .
C(CCOCC1CO1)COCC1CO1 (configuration not stated) | . | . | 2% | . | . | 14% | . | .
Fc1ccc(CNc2ncnc3cc(Cl)ccc23)cc1 | i | -5% | 9% | -1 | 19µM* | . | ? | 27µM*
O=S(=O)(Nc1ccccc1)c1cccc2nsnc12 | -10% | 10% | 7.5µM* | 3 | ? | . | ? | ?
Cc1[nH]cnc1CCN | . | . | 1% | . | . | 15% | . | .
CC(C)CON=O | . | . | 2% | . | . | 5% | . | .
CCN(CC)C(=O)N[C@@H]1C=C2c3cccc4[nH]cc(c34)C[C@@H]2N(C)C1 | . | . | ? | -4 | . | . | . | .
COc1ccc(C)cc1NC(=O)c1cccn(Cc2ccccc2Cl)c1=O | -1% | -8% | . | -1 | . | -2% | . | .
CCOC(=O)c1c(-c2ccc(OC)cc2)oc2ccc(OC(=O)N(C)C)cc12 | -1% | -12% | -1% | 1 | -1% | -4% | . | .
O=C(Nc1ccc(Cc2ccncc2)cc1)c1ccc(Cl)c([N+](=O)[O-])c1 | -5% | -24% | 6% | 4 | 21µM* | -1% | 21µM* | ?
O=C(c1cc([N+](=O)[O-])ccc1N1CCNCC1)N1CCOCC1 | -2% | 10% | 2% | -2 | ? | -1% | . | .
N#Cc1nc(-c2cccc3ccccc23)oc1NCC#CCOC(=O)c1cccs1 | . | . | -19% | . | 21µM* | . | 8.5µM* | 27µM*
SMILES | PGK inhibitor | FEN1 inhibitor | APEX1 inh | PI4K2A block | Tb PFK inh-1 | TDP1 inh | TbPFK ATP | Tb PFK inh-2
OCCNC(=S)Nc1ccc(Cl)c(Cl)c1 | -9% | 1% | 21% | 2 | ? | -4% | ? | ?
Cn1c(N)c(C(=O)COC(=O)Cc2ccc(Cl)c(Cl)c2)c(=O)n(C)c1=O | 1% | -21% | 14% | 1 | 9.5µM* | 1% | 6.7µM* | 12µM*
CCOC(=O)N1CCC(NC(=O)CCc2nc(C3=CCN(C)CC3)no2)CC1 | -4% | 29% | -1% | 0 | 6% | 10% | . | .
CCOP(=O)(Nc1ccc2oc(=O)c3ccccc3c2c1)OCC | -2% | -18% | -4% | 151 | ? | . | 8% | 21%
CCC1C(=O)OC[C@H]1Cc1cncn1C (some centres not stated) | . | . | -1% | . | . | 10%[56.1 µM] | . | .
O=C(OCc1cccc(C(F)(F)F)c1)c1ccc[nH]c1=O | -8% | -5% | 15% | 1 | 6µM* | 9% | 3µM* | 5.4µM*
O=C(O)c1ccc(NCc2cccc(Br)c2)cc1 | -4% | -4% | 18% | -2 | 21µM* | 1% | 12µM* | 24µM*
CCOC(=O)c1c(/N=C/c2c(O)n(-c3ccc(F)cc3)c(=S)[nH]c2=O)sc2c1CCCC2 | 1% | 3% | 2% | -2 | -2% | 3% | . | .
Cc1ccc(NNC(=O)Nc2ccc(Cl)cc2)nn1 | -2% | -17% | 0% | -3 | 24µM* | . | 24µM* | ?
CCOC(=O)N1CCN(c2ccc(Cl)c(Cl)c2)CC1 | i | -1% | -10% | 1 | ? | 0% | . | .
N#CC1=C(N)C(C#N)(C#N)C(c2ccc[nH]2)C2CCCC=C12 (configuration not stated) | . | -20% | 13% | 1 | ? | 2% | 11% | -21%
Clc1ccccc1C(c1ccccc1)(c1ccccc1)n1cccn1 | . | . | -5% | . | . | 6% | . | .
N#CCSc1nnc(CNc2cccc(Cl)c2)o1 | 1% | -1% | 0% | 4 | 24µM* | 0% | 13µM* | 21µM*
O=C(Nc1cnn(Cc2ccc(Cl)c(Cl)c2)c1)c1nc2ncccn2n1 | i | 4% | 1% | 25 | 5.4µM* | 4% | 2.7µM* | 5.4µM*
Cc1cc(/C=C2\C(=O)NC(=O)N(c3ccc(F)cc3)C2=O)c(C)n1-c1ccc(C(=O)O)cc1 | -7% | -6% | 3% | -7 | -8% | 6% | . | .
